# Assay outcomes from PubChem BioAssay.
# Bead autofluor – flagged as autofluorescent in microsphere protease counterscreen. compound autofluorescence counterscreen, microsphere flow cytometry; hits give high values. AID 624483. 3.1% of 360,000 active. fluorescence intensity (concentration not given with the values); in the data active means fluorescence intensity above about 16000; inconclusive means no clear call, values can overlap the other calls
# SARS 3CLpro inh – SARS-CoV 3CLpro protease inhibition | P0C6X7 | 0.14% of 290,000 active | inhibition, % at 6 µM | AID 1706 | recombinant SARS-CoV 3CLpro, quenched FRET peptide cleavage; in the data active means inhibition above about 12%
# BoNT-A LC inh2 – inhibitors of Botulinum neurotoxin A light chain protease. multiplex microsphere protease substrate cleavage, flow cytometry. inhibition, % at 10 µM. 0.17% of 360,000 active. AID 588499; further: plate controls were buffer without enzyme for full effect and enzyme alone for no effect
# CCHF vOTU inh – blocks the CCHF virus ovarian tumor domain protease. CCHFV vOTU protease, Pep-AMC fluorescence. inhibition, % at 11.5 µM. 0.55% of 370,000 active. AID 651958; in the data active means inhibition above about 30%; further: 0% = vehicle wells with enzyme and 100% = no enzyme wells
# Anthrax LF inh2 – blocks Bacillus anthracis lethal factor protease. multiplex microsphere protease cleavage assay, LF. inhibition, % at 10 µM. 0.12% of 360,000 active. AID 588501; further: plate controls were buffer without enzyme for full effect and enzyme alone for no effect
# BoNT-F LC inh – BoNT F light chain protease inhibition | Multiplex microsphere protease cleavage assay, flow cytometry | inhibition, % at 10 µM | 0.22% of 360,000 active | AID 588497; in the data active means inhibition above about 35%, passing the limit was not always enough; inconclusive means no clear call, values can overlap the other calls; further: plate controls were buffer without enzyme for full effect and enzyme alone for no effect
# Active calls of the source: *; ? = inconclusive; / = not tested or not shown. Most compounds without a hit are left out; they make up all but 3.9% or so of the library. Unless noted, no stated cut-off is given here; in the data, active means inhibition above about 30%; inconclusive means no clear call, values can overlap the other calls; inactive means below that.
SMILES,Bead autofluor,SARS 3CLpro inh,BoNT-A LC inh2,CCHF vOTU inh,Anthrax LF inh2,BoNT-F LC inh
O=C(Nc1ccc2c(c1)S(=O)(=O)N=C1CCCCCN12)c1ccccc1Cl,4524,-2,0,9,-1,-5
O=C(Nn1c(O)c(C=C2N=c3ccccc3=N2)sc1=S)c1ccccc1Cl,5061,0,61*,7,65*,55*
Cc1ncoc1C(=O)Nc1cccc(Cl)c1,16565*,1,-1,/,0,-3
Cc1ccc(C(=O)n2nc(-c3cccnc3)nc2N)cc1,9857,6,-1,-10,-2,-6
CN1C(=O)NC(c2ccccc2)C2=C1CN(CCc1ccccc1)C2=O (stereo not given),20821*,2,?,-11,0,-2
COc1ccccc1Nc1ccc([N+](=O)[O-])cc1N,2609,3,1,10,-1,-6
CCCCCC(=O)N/N=C/c1cccs1,22461*,2,0,-6,-2,1
CCOC(=O)N1CCN(c2cc(N3CCN(CC)CC3)c(F)cc2[N+](=O)[O-])CC1C (stereo not given),18259*,-2,3,10,-5,1
O=C(c1ccc(Cl)cc1)c1oc2ccccc2c1CS(=O)(=O)c1ccccc1,22160*,-2,0,2,-4,1
COc1ccc(-n2c(C)nn(C)c2=O)c(OC)c1,18468*,0,?,-2,-8,3
CS(=O)(=O)N(CC(=O)N1CCC(C(N)=O)CC1)c1ccc(Oc2ccccc2)cc1,2980,-1,-1,-1,0,-7
COc1cc2nc(/C=C/c3cc(OC)c(OC)c(OC)c3)sc2cc1SC,3237,6,54*,-5,21,13
CCCCNC(=O)OCCNC(=O)NC,18838*,-4,?,0,-18,9
CCc1ccc(N(C(=O)CCC(=O)Nc2cc(C)on2)C(C(=O)NC(C)(C)C)c2ccc(OC)cc2)cc1 (stereo not given),3818,6,-1,9,-6,35*
Nc1nc(SCC(=O)c2ccc(F)cc2)n[nH]1,2554,2,1,-6,1,2
CCc1c(C)sc(NC(=S)N2CCN(C(=O)C3CCCO3)CC2)c1C(=O)OC (stereo not given),51235*,1,-162,15,-43,-286
Cc1nc2scc(C)n2c(=O)c1S(=O)(=O)Nc1ccc(N2CCOCC2)c(Cl)c1,5528,5,0,0,2,2
CCOc1ccc(N=NC2C(=O)N(C(N)=S)N=C2C)cc1 (stereo not given),3267,-1,-2,19,-2,2
C=CCOC(=O)C1=C(C)N=C2SCCC(=O)N2C1c1ccc(OC(=O)c2ccco2)cc1 (stereo not given),23769*,-2,-1,11,-1,-7
COCCn1cc(C(=O)N2CCC3(CC2)OCCO3)c2c3ccccc3n(C)c2c1=O,9721,-5,0,-50,-1,1
CN1/C(=C\C(=S)NC(=O)c2cccc(Br)c2)C(C)(C)c2ccccc21,5118,1,42*,-4,16,-18
CCOC(=O)c1oc2ccccc2c1NC(=O)c1ccc(S(=O)(=O)N2CCCC2)cc1,20008*,0,2,12,0,2
COc1ccc(/C=C(/C(=O)Nc2ccccc2C(=O)N2CCCC2)c2ccccc2)cc1,22608*,7,0,2,0,1
Cc1ccc2[nH]c(=O)c(CN(CC3CCCO3)S(=O)(=O)c3c(C)ccc4nsnc34)cc2c1 (stereo not given),19816*,-2,?,-11,-6,4
O=C(c1cccc(OC2CCN(Cc3ccc(F)cc3Cl)CC2)c1)N1CCCC1,7072,-3,-5,16,-4,1
SMILES,Bead autofluor,SARS 3CLpro inh,BoNT-A LC inh2,CCHF vOTU inh,Anthrax LF inh2,BoNT-F LC inh
CCOC(=O)C1=C(C)N=C2c3ccccc3C(=O)C2C1c1ccc(Cl)cc1 (stereo not given),9186,1,0,15,-8,-11
Cc1cccc(C)c1N1CCN(c2nc(N(C)C)oc(=O)c2C#N)CC1,23077*,-2,0,-2,1,2
CN1C(=O)C(=Cc2ccc(N3CCCCCC3)o2)C(=O)N(C)C1=S,14036,1,27,8,30*,197*
Nc1c(-c2nn[nH]n2)cnn1-c1cc(Cl)cc(Cl)c1,4170,0,-4,-8,-9,?
COc1ccc(C(=O)NCCN2CCOCC2)c(OC)c1,5080,2,1,9,2,-10
COc1ccccc1OCC(=O)Nc1ccccn1,22764*,4,1,-1,1,2
COc1ccc(S(=O)(=O)N2CCCCC2c2cc(C(=O)Nc3ccccc3)no2)cc1 (stereo not given),3118,/,0,18,-4,-3
O=C1C=C(Nc2ccccc2)C(=O)c2ccccc21,5772,1,0,18,0,-1
COc1cc(OC)c(NC(=O)NNC(=O)C(=O)NC2CC2)cc1Cl,/,/,/,-6,/,/
CCN(CC)C(=O)CSc1nnc2cc(C)c3ccccc3n12,4675,1,-1,13,-2,-7
CCOC(=O)c1c(C)c(C(=O)N2CCCCCC2)c(C)n1CC,20617*,-2,?,/,0,0
O=C(Nc1ccccc1)c1ccc(N2CCN(c3ccccc3)CC2)c(S(=O)(=O)N2CCOCC2)c1,13379,0,16,-3,-36,30
O=Cc1ccc(Sc2nnc(-c3ccccc3)o2)c([N+](=O)[O-])c1,19318*,0,?,/,-7,4
C[C@H](CO)N1C[C@H](C)[C@H](CN(C)C(=O)Nc2ccc(N3CCN(C)CC3)cc2)OCc2cnnn2CCCC1=O,3576,/,0,2,1,-3
Cc1oc(-c2ccccc2F)nc1CSCC(=O)NCc1ccc2c(c1)OCO2,20539*,2,4,-7,-10,4
NC(=O)c1ccccc1N,3998,/,0,-29,4,4
O=c1c2c([N+](=O)[O-])cc([N+](=O)[O-])cc2sn1-c1ccc(Br)cc1,2407,2,3,/,-3,8
O=C(CSc1cccc[n+]1[O-])N1CCc2ccccc21,4229,3,0,-11,-1,-8
Cc1cc(CNC[C@H]2O[C@@H](n3cnc(C(N)=O)n3)[C@H](O)[C@@H]2O)c(C)n1-c1cccnc1,2922,/,0,6,2,-2
CC1=CCC(C(=O)O)C(C(=O)O)C1 (stereo not given),22181*,4,-1,0,-1,-1
Cc1ccccc1-n1nc2c(c1NC(=O)c1ccco1)CS(=O)(=O)C2,4163,-10,0,-2,-3,0
CCCCCCCCN1C(=O)C(O)=C(C(C)=O)C1c1ccccn1 (stereo not given),31940*,-1,-26,1,-5,-45
COc1ccc(OCCSc2nnc(CCNC(=O)c3ccc(OC)cc3)n2C)cc1,8027,-2,0,-15,4,3
O=c1cc(NCCCO)c2ccccc2o1,10725,2,0,0,1,-7
O=C(Nc1ccccc1C(=O)NCc1ccccc1)c1ccccc1,22302*,2,2,2,-3,3
